# MBD2 inh – MBD2-methylated oligo binding inhibition; TR-FRET, MBD2 binding to methylated oligonucleotide; inhibition, % at 4.4 µM; 370,000 tested, 0.31% active; in the data active means inhibition above about 13%
# UHRF1 MBD2 ctr – human UHRF1 methylated DNA binding inhibitors; inhibition, % at 4.4 µM; Q96T88; UHRF1 binding to methylated oligo, TR-FRET; 370,000 tested, 0.75% active; in the data active means inhibition above about 21%;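 further: UHRF1 SRA domain binding a hemimethylated CpG hairpin DNA probe; 0% = median of test compound wells and 100% = reference inhibitor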
# LEDGF integ inh – blocks HIV-1 LEDGF/p75-dependent DNA integration. 370,000 tested, 0.64% active. inhibition, % at 3.7 µM. TR-FRET IN-LEDGF/p75 DNA integration, Eu/Cy5;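 active means inhibition above the screen-wide mean plus 3 SD, cut at about 13% in these data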;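 further: signal is the Cy5 over europium emission ratio at 671 and 618 nm; 0% = plate median of compound wells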
# PRMT1 inh – blocks human protein arginine methyltransferase 1; Q99873; recombinant PRMT1, activity-based probe fluorescence polarization; inhibition, % at 2.79 µM; 370,000 tested, 1.3% active;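 active means inhibition above about 21% made by adding two undisclosed values, limit read from the data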
# Target sequence (Q99873 whole entry, looked up): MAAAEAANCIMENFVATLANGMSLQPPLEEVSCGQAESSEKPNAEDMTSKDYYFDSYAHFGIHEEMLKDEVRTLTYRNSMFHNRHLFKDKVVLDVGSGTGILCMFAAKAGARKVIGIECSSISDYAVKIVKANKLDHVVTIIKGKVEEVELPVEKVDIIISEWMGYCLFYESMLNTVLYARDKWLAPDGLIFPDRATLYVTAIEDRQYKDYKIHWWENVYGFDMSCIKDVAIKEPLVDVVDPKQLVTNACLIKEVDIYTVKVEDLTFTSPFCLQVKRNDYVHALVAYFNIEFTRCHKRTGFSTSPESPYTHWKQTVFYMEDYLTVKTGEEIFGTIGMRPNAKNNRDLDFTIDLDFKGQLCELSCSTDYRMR
# * = called active by the depositor. Shown are actives, neighbours in structure and some others; about 2.5% of the full set was active somewhere.
SMILES,MBD2 inh,UHRF1 MBD2 ctr,LEDGF integ inh,PRMT1 inh
O=C(CSc1ccccc1F)NCC(c1ccco1)N1CCCCC1 (stereo not given),4.3,-0.4,5.7,-5.7
Fc1cccc(Cc2c(-c3ccccc3)nc3c4ccccc4ccn23)c1,8.1,21.1*,0.1,7.6
CCOC(=O)C(C)Sc1nnc2c3ccccc3n(C)c2n1 (stereo not given),-0.8,5.2,2.1,-2.4
O=C(Nc1ccc2c(c1)OCCO2)c1ccc2ccccc2n1,-6.1,22.0*,-2.0,-0.9
COc1cc(F)ccc1-c1cc(C(=O)Nc2ccc(NC(C)=O)cc2)[nH]n1,-1.6,-2.2,-2.4,-1.5
COc1cc(C(O)C(=O)O)ccc1O (stereo not given),-2.1,43.2*,1.8,0.6
CSCCC(NC(=O)c1ccccc1)C(=O)OCC(=O)NCc1ccco1 (stereo not given),-4.2,26.7*,3.3,-1.7
COc1ccc(OC)c(NC(=O)COC(=O)CCCN=C2NS(=O)(=O)c3ccccc32)c1,-2.8,2.1,-2.6,2.5
CCOC(=O)C1CCN(c2nc(C)cc(C)c2C#N)CC1,-2.7,-1.6,5.4,-0.4
COc1ccc(-c2nc3cc([N+](=O)[O-])ccc3o2)cc1,-3.9,20.9*,3.2,-2.4
O=C(CSc1ccc(-c2cccs2)nn1)Nc1ccccc1,8.1,-1.3,-3.6,1.4
CC1CCN(c2ccc(/C=N/n3nnnc3N)cc2[N+](=O)[O-])CC1,-4.8,-3.0,3.2,-1.6
COc1ccc(S(=O)(=O)N2CCSC2c2ccccc2)cc1 (stereo not given),2.4,69.1*,0.6,0.1
COc1ccc(-c2c(Sc3ccccc3)c3cc(-c4ccc(OC)c(F)c4)ccc3n2C)cc1,-3.5,-1.7,0.1,4.0
COc1cccc(CC(NC(C)=O)C(=O)NC2CCN(c3c(Cc4ccccc4)c(C)nc4ncnn34)CC2)c1 (stereo not given),6.7,25.8*,0.0,-3.5
S=C1SCN(Cc2ccco2)CN1Cc1ccco1,-5.4,-1.6,3.1,4.4
COc1cccc(OC)c1C(=O)Oc1ccc2c(c1)O/C(=C\c1ccncc1)C2=O,-4.8,36.6*,-0.3,-1.1
CCCCc1c(-c2ccccc2OC)ncn1CCc1cccc(OC)c1,-3.1,2.6,8.5,1.5
COc1ccc(OC)c(NC(=O)CSc2nnc(CNC(=O)c3ccco3)o2)c1,-2.7,8.1,-2.2,0.2
COC(=O)C1=C(C)NC(C)=C(C(=O)OC)C1c1cn(-c2ccccc2)nc1-c1ccco1,-2.8,2.9,3.2,30.7*
CCC(O)(c1ccc(NC(=O)OC(C)(C)C)cc1)c1cc(OC)cc(OC)c1 (stereo not given),3.5,0.2,-1.9,2.5
COc1cc(NC(=O)CSc2nnc(-c3cc(C)on3)o2)cc(OC)c1,2.9,4.5,-4.8,-0.6
CC(=O)N(C1=C(Cl)C(=O)c2ccccc2C1=O)C1CCCCC1,-10.3,-0.6,10.9,92.0*
O=C(/C=C/c1cccc(Br)c1)N1CCN(c2cccc(C(F)(F)F)c2)CC1,9.2,23.9*,3.2,-1.7
CCCc1nc2ccc(Cl)cn2c1Cc1ccc(C)cc1,11.1,21.3*,5.6,-1.5
SMILES,MBD2 inh,UHRF1 MBD2 ctr,LEDGF integ inh,PRMT1 inh
COc1ccccc1NC(=S)OCCN1CCCC12CCC(c1ccccc1)CC2 (stereo not given),7.5,2.2,1.7,21.7*
Cc1ccc2ccccc2c1C(O)c1ncc(-c2ccccc2F)[nH]1 (stereo not given),0.3,1.6,0.7,1.2
O=C1CCCC/C1=C\Nc1ccc(O)cc1,-6.7,-4.5,11.2,26.3*
CNC(=O)COC(=O)c1cc(-c2ccco2)nc2ccccc12,3.3,11.3,16.1*,11.7
CC(C)C[C@@H]1COc2cc(N3CCC[C@H]3CO)ccc2S(=O)(=O)N1,-1.0,-1.2,-2.3,-5.4
Cc1cc(C(=O)COC(=O)c2ccc(O)cc2)c(C)n1-c1ccccc1F,12.5,21.2*,-1.3,2.6
COc1ccc(CN2C(=O)CN(S(C)(=O)=O)CC2(C)C(=O)NC(C)C)cc1OC (stereo not given),5.4,18.1,-5.3,1.6
CCOC(=O)C1CCCN(c2c(C(=O)c3ccccc3)cnc3ccccc23)C1 (stereo not given),3.8,38.0*,2.3,-0.4
O=Nc1c(O)n(Cc2ccccc2)c2ccccc12,-1.3,-3.5,0.8,-3.0
Cc1ccc(S(=O)(=O)Cc2ccc(C(=O)O)o2)cc1,4.8,21.7*,7.9,17.7
O=C(CSc1ccc2c(c1)OCCO2)Nc1cccnc1,-1.7,0.2,-0.3,7.3
NC(=O)C1CCN(C(=O)c2ccc([N+](=O)[O-])cc2NC(=O)c2cccs2)CC1,-1.2,1.4,-0.7,-2.1

# Compound activity: PubChem, The Scripps Research Institute Molecular Screening Center
